The results in this text go back to PubChem BioAssay (NCI).

About 83,000 compounds went through this panel and 20% of them were active in at least one assay; those are over-represented in the sample as a whole.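 How to read the values: 0–100, growth inhibition (40 = 60% inhibited); 0, no net growth; -100 to 0, cell death (-40 = 40% of starting cells died; -100 = all dead).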 A number with no mark means an inactive call. Activity calls are given as the source filed them. The calls were made as follows: active = growth percent below 10; inactive = the rest.

Assay in all cases: NCI-60 one-dose screen, 48 h (100 = growth as untreated, 0 = no growth, -100 = all killed)
Common to all, as to conditions: 10 µM unless noted

Experiment [1] relates to SR leukemia.
In experiment [2] the test system is RPMI-8226 leukemia.
The test system of experiment [3] is OVCAR-8 ovarian.
For experiment [4], the system named is OVCAR-5 ovarian.
In experiment [5] the test system is OVCAR-4 ovarian.
Experiment [6] concerns SK-OV-3 ovarian.
In experiment [7] the test system is IGROV1 ovarian.
Experiment [8] relates to OVCAR-3 ovarian.
For experiment [9], the system named is HS 578T breast.
Experiment [10] deals with NCI/ADR-RES ovarian.

For `CC(C)CCSc1nc(Nc2ccccc2)c(C#N)c(-c2ccccc2)n1`, the growth was 27.2% in experiment [1]; 73.9% in [2]; 42.7% in experiment [3]; 64.9% in experiment [4]; -7.19% (active) in [5]; 69.1% in [6]. Further, the growth in [7] was 17.3%; in [8], 57.6%; in experiment [9] it was 14.3%; in [10], 52.4%.

In the case of `COc1cc(N2C(=O)[C@H](c3ccccc3)C2c2ccc(SC)cc2)cc(OC)c1OC` (stereo not given in full), the growth is -5.24% (active) in experiment [1]; -9.2% (active) in experiment [2]; 4.09% (active) in [3]; 56.8% in experiment [4]; 48.6% in experiment [5]; 8.14% (active) in experiment [6]. Further, the growth is 13.7% in experiment [7], 8.73% (active) in [8], 20.6% in experiment [9] and 9.89% (active) in [10].

Take `C=CCOC(=O)C1=C(C)NC(=O)NC1c1c(Cl)n(C)c2ccccc12` (stereo not given): the growth in experiment [1] was 97.9%; in experiment [2], 81.3%; in experiment [3] it was 102%; in experiment [4], 96%; in [5] it was 103%; in experiment [6], 94.5%. The growth in experiment [7] was 107%; in experiment [8], 104%; in [9] it was 98.8%; in experiment [10], 99.2%.

`N#Cc1nc(-c2ccc(F)cc2)oc1S(=O)(=O)N1CCN(c2ccc(F)cc2)CC1`: the growth in experiment [1] is 6.45% (active); in experiment [2], 46.5%; in experiment [3], 71.4%; in experiment [4], 111%; in experiment [5], 105%; in experiment [6] it was 118%. In addition, the growth was 76% in [7], 91% in experiment [8], 107% in experiment [9] and 94.7% in [10].

Turning to `O=C(CCCCl)NNc1nccc(Nc2ccc(S(=O)(=O)Nc3ccncc3)cc2)n1`, the growth in [1] was 95%; in experiment [2] it was 104%; in [3] it was 106%; in experiment [4], 103%; in [5], 101%; in [6], 101%. For the same compound, the growth in experiment [7] was 101%; in [8], 104%; in experiment [9], 112%; in [10], 99.8%.

In the case of `O=C(CN1C(=O)/C(=C/c2ccco2)SC1=S)NCCc1c[nH]c2ccc(F)cc12`, the growth is 111% in experiment [1]; 97.8% in experiment [2]; 105% in experiment [3]; 105% in experiment [4]; 99.7% in experiment [5]; 93.7% in [6]. For the same compound, the growth is 104% in experiment [7], 110% in experiment [8], 95.9% in experiment [9] and 99.1% in experiment [10].

For `N#Cc1c(NC(=O)c2cccs2)[n+]([O-])c2ccc(Cl)cc2[n+]1[O-]`, the growth in experiment [1] is 109%; in experiment [2], 104%; in [3] it was 108%; in [4], 114%; in experiment [5], 94.8%; in experiment [6] it was 94%. For the same compound, the growth in experiment [7] was -19.9% (active); in experiment [8] it was 81.5%; in [9], 56.9%; in experiment [10] it was 99.2%.

As to `Cn1c(/C=C/[N+](=O)[O-])cc2ccccc21`, the growth in [1] is -7.91% (active); in experiment [2], -17.3% (active); in experiment [3], 10.8%; in experiment [4], 7.36% (active); in experiment [5] it was 94.2%; in experiment [6], 82.4%. Moreover, the growth in experiment [7] was 0.609% (active); in experiment [8] it was 88.3%; in [9], 70.2%; in experiment [10], 59.5%.

Turning to `C#CCOc1cccc(-c2ncc3cc(NC(=O)CCl)ccc3n2)c1`, the growth in [1] was -28.2% (active); in experiment [2], -24.9% (active); in experiment [3] it was 6.25% (active); in experiment [4], -58.8% (active); in [5] it was -28.2% (active); in experiment [6] it was 76.8%. Also, the growth in [7] is -52.7% (active); in experiment [8], -51.2% (active); in experiment [9], 31.7%; in [10], 7.12% (active).

Turning to `COc1ccc2[nH]cc(-c3nc(-c4cn(C)c5ccncc45)cs3)c2c1`, the growth in experiment [1] is -11.2% (active); in experiment [2], -40.3% (active); in [3] it was -9.37% (active); in experiment [4], 103%; in experiment [5], 24.1%; in [6], 112%. Further, the growth is -38.5% (active) in experiment [7], 117% in experiment [8], 101% in [9] and 62.1% in experiment [10].

For the compound `C=CCN=C(N)SCCCCCCSC(N)=NCC=C`, the growth was 93.7% in [1]; 94% in experiment [2]; 94.6% in experiment [3]; 97.5% in experiment [4]; 109% in experiment [5]; 70.4% in experiment [6]. For the same compound, the growth in experiment [7] was 103%; in [8] it was 95.9%; in experiment [9], 92.2%; in [10], 104%.

Regarding `C=C1C(=O)O[C@H]2[C@H]1CC/C(Cn1cc(-c3cc(C(F)(F)F)cc(C(F)(F)F)c3)nn1)=C\CC[C@@]1(C)O[C@@H]21`, the growth in [1] was -48.5% (active); in [2], -31.4% (active); in experiment [3], -85.7% (active); in experiment [4], -69.4% (active); in [5], -95.1% (active); in experiment [6] it was -89.5% (active). In addition, the growth in [7] was -78.6% (active); in experiment [8] it was -92.7% (active); in [9], -30.5% (active); in experiment [10], -35.7% (active).

As for `COc1ccc(C2=C/C(=C\c3ccc(Cl)cc3)C(=O)N2/N=C/c2ccc(Cl)cc2)cc1`, the growth in [1] was 88.3%; in experiment [2], 101%; in experiment [3], 83.5%; in [4], 103%; in experiment [5], 79.2%; in experiment [6] it was 88.6%. Besides, the growth in experiment [7] was 91.2%; in [8], 99.6%; in experiment [9], 91.4%; in experiment [10], 104%.
